Measurements from PubChem BioAssay AID1259240 (Keith Lab, Institute of Cancer Science, University of …, 2017).
Calls of active or inactive are those of the source. No stated cut-off is given here; in the data, active means fold change mostly below about -2 (no sharp cut-off); inactive means mostly above about -1.8.

Experiment: modulation of TERT promoter-driven luciferase – cell-based, luciferase reporter, human, primary screen (AID 1259240)
Conditions: A2780 TERT promoter luciferase reporter, 16 h; at 20 µM, fold versus average of vehicle-only wells

| Structure (SMILES) | fold change | outcome |
| --- | --- | --- |
| O=C(NCc1ccc(Cl)cc1)Nc1ccc2snnc2c1 | -1.36 (inactive) | – |
| CCNc1nc(NCC)nc(C(=O)OCCO)n1 | 1.24 (inactive) | – |
| Cc1ccc(N2C(=O)c3n[nH]c(C)c3C2c2cccs2)cc1 (stereo not given) | 1.21 (inactive) | – |
| O=C(CC1(O)C(=O)N(CCc2ccccc2)c2ccc(Cl)cc21)c1ccc(F)cc1 (stereo not given) | -1.87 (inactive) | – |
| COc1cccc(C(=O)Cn2c(=O)n(C3CCCC3)c(=O)c3cc(OC)c(OC)cc32)c1 | -1.38 (inactive) | – |
| CCOC(=O)C1=C(CS(=O)(=O)c2ccc(Cl)cc2)NC(=O)NC1c1ccc(F)cc1 (stereo not given) | 1.41 (inactive) | – |
| CCOc1ccc(-n2c(O)c(C3=c4cc(Br)ccc4=NC3=O)[nH]c2=S)cc1 | – | inactive |
| COC(=O)c1nc2n(n1)C(c1ccc(C)cc1)C1=C(CCCC1=O)N2 (stereo not given) | – | inactive |
| COCC(=O)N1N=C(c2ccc(NS(C)(=O)=O)cc2)CC1c1ccccc1 (stereo not given) | 1.13 (inactive) | – |
| Cc1nc2sccn2c1-c1csc(Nc2ccc(O)cc2)n1 | -1.8 (inactive) | – |
| COc1ccc(S(=O)(=O)N2N=C(c3ccc(NS(C)(=O)=O)cc3)CC2c2ccco2)cc1 (stereo not given) | 1.12 (inactive) | – |
| COc1ccc2cc3c(N)nn(C(=O)CN4CCOCC4)c3nc2c1 | -1.27 (inactive) | – |
| CCN1CCN(S(=O)(=O)c2ccc3[nH]c(=O)oc3c2)CC1 | 1.02 (inactive) | – |
| COc1cc(/C=C2\SC(N3CCN(CCO)CC3)=NC2=O)ccc1O | 1.07 (inactive) | – |
| Cc1c(NC(=O)c2cc(CC(C)C)on2)c(=O)n(-c2ccccc2)n1C | -1.7 (inactive) | – |
| CCOC(=O)Cn1c(=O)oc2cc(S(=O)(=O)NCCC(C)C)ccc21 | -1 (inactive) | – |
| O=C(CSc1nc(-c2ccco2)cc(C(F)(F)F)n1)N1CCOCC1 | -2.11 (active) | – |
| COCC(=O)N1N=C(c2ccc(NS(C)(=O)=O)cc2)CC1c1ccco1 (stereo not given) | 1.02 (inactive) | – |
| O=C(O)CSc1nc(-c2cccs2)cc(C(F)(F)F)n1 | -1.48 (inactive) | – |
| Cc1c(/C=C2/SC(=S)N(CC(=O)O)C2=O)c2ccccc2n1C | 1.33 (inactive) | – |

| Structure (SMILES) | fold change | outcome |
| --- | --- | --- |
| N=C1/C(=C/c2ccc(SCc3ccco3)o2)C(=O)N=C2SC=C(c3ccccc3)N12 | -1.25 (inactive) | – |
| CCOC(=O)CSc1nnc(-c2c[nH]c3ccccc23)n1C | – | inactive |
| CC(C)C(NS(=O)(=O)c1cccc2nsnc12)C(=O)NC1CCCCC1C (stereo not given) | -1.42 (inactive) | – |
| CN1CCN(C(=O)c2cc3c(=O)[nH]c4ccccc4c3n2C)CC1 | -1.19 (inactive) | – |
| CN1C(C(=O)c2ccccc2)=C(OC(=O)c2ccc(F)cc2)c2ccccc2S1(=O)=O | 1.16 (inactive) | – |
| Cc1cc(=O)n2[nH]c(NC(=O)c3cccs3)nc2n1 | -1.29 (inactive) | – |
| CN1CCN(CCCNC(=O)Cn2ncc3c4ccccc4n(C)c3c2=O)CC1 | -1.07 (inactive) | – |
| CCCNc1c(NC2CCN(C(=O)OCC)CC2)c(=O)c1=O | -1.23 (inactive) | – |
| O=C(Nc1nccs1)c1cc2ccccc2c(=O)s1 | -1.86 (inactive) | – |
| O=C(O)c1ccc(CNc2c(N3CCOCC3)c(=O)c2=O)cc1 | 1.05 (inactive) | – |
| Cc1cc(S(=O)(=O)n2nc(-c3cccc(F)c3)cc2N)ccc1F | -1.3 (inactive) | – |
| N=c1n(CCN2CCOCC2)c2ccccc2n1CC(O)c1ccco1 (stereo not given) | -2.53 (active) | – |
| CCN(CC)CCNc1nc2c(c(=O)[nH]c(=O)n2C)n1Cc1cccc(C)c1 | -1.42 (inactive) | – |
| Cc1cc(NC(=O)CSc2nnc(Cc3cc(=O)[nH]c(=O)[nH]3)n2-c2ccccc2)no1 | -1.88 (inactive) | – |
| COC(=O)c1ccc(C(=O)OC)c(NC2=NS(=O)(=O)c3ccccc32)c1 | 1.16 (inactive) | – |
| CC(C)(C)NC(=O)Cn1c(=O)oc2ccc(Cl)cc21 | -3.03 (active) | – |
| COc1ccc(-c2nc3s/c(=C\c4ccccc4)c(=O)n3n2)cc1OC | 1.68 (inactive) | – |
| Cc1cc(NC(=O)CSCc2nc(-c3cccc(F)c3)oc2C)no1 | 1.06 (inactive) | – |
| Cc1nnc(SCc2nc(-c3ccc(Cl)cc3)no2)n1-c1ccccc1 | -1.9 (inactive) | – |
| COc1ccc(S(=O)(=O)NC(C)(C)CO)cc1-c1nnc2c3ccccc3c(C)nn12 | -1.26 (inactive) | – |
